The source of these data is PubChem BioAssay (NCATS).

The structures appear in SMILES notation. Values joined by “and” are separate entries in the source; they are usually repeats but may differ in a detail not shown here. Equal entries are not always repeated. Results filed as inconclusive are left out. Active and inactive are the calls of the source. Calls follow the shape of the dose curve; as a rule, active = well fitted inhibition curve with a large enough effect; inconclusive = small, poorly fitted or top-dose-only effect; inactive = flat fitted curve, though single readings scatter.

One assay concerns HEK293. Nature of the assay: Cytotoxic Profiling of Annotated Libraries Using Quantitative High-Throughput Screening (AID 1296008). To be noted: Five cell lines viability, CellTiter-Glo ATP luminescence, 48-72 h; max response: active compounds read low. An outline of the steps: (§1)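 Cytotoxicity was measured as CellTiter-Glo ATP luminescence, read after 10 min at room temperature. Compound treatment of the cells lasted 48 or 72 hr at 37 degrees Celsius in a qHTS format.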
(In general: ATP-based viability assays read luminescence as a measure of living cells.)

Assay [1] has as its system HaCat. The assay is described as above. Conditions: Five cell lines viability, CellTiter-Glo ATP luminescence, 48-72 h; max response: active compounds read low. An outline of the steps:
as §1

The subject of another assay is KB-3-1. The assay is described as above. To be noted: Five cell lines viability, CellTiter-Glo ATP luminescence, 48-72 h; max response: active compounds read low. The method, boiled down:
as §1

The test system of another assay is NIH3T3. The description is as above. To be noted: Five cell lines viability, CellTiter-Glo ATP luminescence, 48-72 h; max response: active compounds read low. The method, boiled down: as §1
Assay [2] deals with HACAT. Description: qHTS assay to identify novel small-molecules to repurpose for Merkel cell carcinoma treatment (AID 1296009). To be noted: MCC and control cell lines, CellTiter-Glo viability, 72 h; at 44.8 µM (top of the series) unless noted. An outline of the steps: (§2)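 72 hr, 37 degree celsius; NPC 8-pt / MIPE 11-pt dose response; compound pinned in DMSO; CellTiter-Glo, 10 min RT, luminescence; normalized to no-cell and DMSO controls.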

A further assay deals with MCC-13. The description is as above. To be noted: MCC and control cell lines, CellTiter-Glo viability, 72 h; series mostly up to 46 µM. An outline of the steps: as §2
The next assay deals with MKL-1. The assay is described as above. Conditions: MCC and control cell lines, CellTiter-Glo viability, 72 h; series mostly up to 46 µM. The method, boiled down: as §2
For the next assay, the system named is MKL-2. Described as above. To be noted: MCC and control cell lines, CellTiter-Glo viability, 72 h; series mostly up to 46 µM. The method, boiled down:
as §2

In the next assay the test system is MCC-26. The assay is described as above. Conditions: MCC and control cell lines, CellTiter-Glo viability, 72 h; series mostly up to 46 µM. The method, boiled down:
as §2
% is scaled to controls: 0 for no effect and ±100 for the full control effect; potency is read from the fitted curve at half-maximal effect.
Also: nearly all actives have a fitted effect of over 60% in size.

Regarding `CC[C@@H](C)[C@H](NC(=O)[C@H](CC1CCCCC1)NC(=O)c1ccno1)C(=O)N1CCC2(CCc3ccccc32)CC1`, the max response in the assay on HEK293 is -11.2% (inactive); in the assay with KB-3-1, -5.09% (inactive) and 8.53% (inactive); in the assay on NIH3T3 it was -7.84% (inactive) and -2.63% (inactive). The outcome in the assay with HaCat [1] and in the assay with HACAT [2] was inactive. In addition, the Potency result with MCC-13, with MKL-1 and with MKL-2 was “inactive” each time.

As for `Cn1cc(-c2ccc3nnc(C(F)(F)c4ccc5ncccc5c4)n3n2)cn1`, the max response in the assay on HEK293 was -1.08% (inactive); in the assay on HaCat [1] it was -1.46% (inactive); in the assay with KB-3-1, 5.05% (inactive) and 7.07% (inactive); in the assay on NIH3T3, -35.7% (inactive). For the same molecule, the Potency entry in the assay on MCC-13, in the assay on MCC-26, with MKL-1 and with MKL-2 was “inactive” throughout.

As for `CC(C)(C)NCC(O)c1ccc(O)c(CO)c1` (stereo not given), the max response with HEK293 is -5.93% (inactive) and 0.072% (inactive); in the assay on KB-3-1, -0.699% (inactive). The call in the assay with HaCat [1], in the assay with NIH3T3 and with HACAT [2] was inactive. Also, the Potency result in the assay with MCC-13, in the assay on MCC-26, with MKL-1 and in the assay with MKL-2 was “inactive” throughout.

Regarding `C[C@]1(c2nc3c(C(N)=O)cccc3[nH]2)CCCN1`, the max response in the assay with HEK293 is -23.2% (inactive); in the assay with HaCat [1], -38.2% (inactive); with KB-3-1, -0.184% (inactive); in the assay on NIH3T3, -22% (inactive). Besides, the Potency entry in the assay with MCC-13, in the assay with MKL-1 and in the assay on MKL-2 was “inactive” each time.

Take `C1COC(NC(C2CC2)C2CC2)=N1`: the max response in the assay on HEK293 was 3.3% (inactive) and -8.9% (inactive); in the assay on HaCat [1] it was 1.37% (inactive) and -11.9% (inactive). In addition, the result with KB-3-1 and with NIH3T3 was inactive. Further, the Potency result in the assay on MCC-13, in the assay with MCC-26, in the assay on MKL-1 and in the assay with MKL-2 was “inactive” each time.

For `O=C(O)[C@@H](c1ccc(OCc2ccc3ccccc3n2)cc1)C1CCCC1`, the max response in the assay with HEK293 was -13% (inactive); with HaCat [1], -16.3% (inactive); in the assay on KB-3-1, -4.52% (inactive); in the assay on NIH3T3, -0.267% (inactive). The Potency result in the assay with MCC-13, with MCC-26, with MKL-1 and in the assay with MKL-2 was “inactive” throughout.

Turning to `CCN(c1ccccc1)c1cc(NC)[n+](C)c(C)n1`, the max response was 1.35% (inactive) in the assay on HEK293, 7.88% (inactive) with KB-3-1 and -7.55% (inactive) with NIH3T3. Further, the outcome in the assay with HaCat [1] and in the assay with HACAT [2] was inactive. Also, the Potency entry in the assay on MCC-13, in the assay with MKL-1 and with MKL-2 was “inactive” each time.

For `CCOc1ccc(Cc2cc([C@@H]3O[C@H](CO)[C@@H](O)[C@H](O)[C@@H]3O)ccc2Cl)cc1`, the max response with HEK293 was 1.73% (inactive); with KB-3-1 it was 6.49% (inactive); in the assay on NIH3T3, 1.42% (inactive). Also, the outcome in the assay with HaCat [1] and with HACAT [2] was inactive. The Potency entry with MCC-13, in the assay on MCC-26 and in the assay on MKL-2 was “inactive” each time.

Take `OCCn1cc(-c2cnc3nnn(Cc4ccc5ncccc5c4)c3n2)cn1`: the max response is -13.9% (inactive) in the assay with HEK293; -20.1% (inactive) in the assay with HaCat [1]; 1.4% (inactive) and -22% (inactive) in the assay with KB-3-1; -29.5% (inactive) in the assay on NIH3T3. Further, the Potency result in the assay with MCC-13, with MCC-26, in the assay with MKL-1 and in the assay with MKL-2 was “inactive” throughout.

Regarding `CCn1c(-c2nonc2N)nc2cnc(Oc3cccc(NC(=O)c4ccc(OCCN5CCOCC5)cc4)c3)cc21`, the Potency in the assay with HEK293 is 11.8 µM (active); in the assay with KB-3-1, 5.9 µM (active); with NIH3T3 it was 14.8 µM (active). For the same molecule, the max response with HaCat [1] is -18.5% (inactive). The Potency result with MKL-2 is “inactive”.

Turning to `C#Cc1cccc(Nc2ncnc3cc(OCCOC)c(OCCOC)cc23)c1`, the Potency in the assay with HEK293 was 16.6 µM (active); in the assay with HaCat [1], 5.9 µM (active) and 944 nM (active) and 651 nM (active). Also, the max response in the assay with KB-3-1 is -10.3% (inactive) and -1.91% (inactive). In addition, the Potency entry with MCC-13, in the assay on MCC-26, in the assay with MKL-1 and with MKL-2 was “inactive” throughout.

On to `CS(=O)(=O)Oc1ccc2c(NC(N)=O)c(C(=O)c3ccc(Cl)cc3Cl)oc2c1`, for which the values for the max response in the assay on HEK293, in the assay with KB-3-1 and in the assay with NIH3T3 were 3.62% (inactive), 0.867% (inactive) and -0.156% (inactive), respectively. The molecule was classed as inactive in the assay on HaCat [1] and with HACAT [2]. For the same molecule, in the assay with MCC-13, the Potency result is “inactive”. Further, the Potency with MKL-1 was 8.33 µM (active); in the assay with MKL-2, 2.96 µM (active).

Turning to `CCCS(=O)(=O)Nc1ccc(F)c(C(=O)c2c[nH]c3ncc(Cl)cc23)c1F`, the Potency with HEK293 was 14.8 µM (active). Also, the max response with HaCat [1] was -1.82% (inactive); in the assay with KB-3-1, -9.42% (inactive) and -0.0181% (inactive); with NIH3T3 it was -18.6% (inactive). Besides, the Potency result with MCC-13, in the assay with MKL-1 and in the assay with MKL-2 was “inactive” each time.

On to `CO[C@@H]1[C@H](N(C)C(=O)c2ccccc2)C[C@H]2O[C@]1(C)n1c3ccccc3c3c4c(c5c6ccccc6n2c5c31)C(=O)NC4`, for which the Potency with HEK293 was 8.33 µM (active); in the assay on HaCat [1] it was 3.72 µM (active); in the assay on KB-3-1, 3.32 µM (active); in the assay on NIH3T3, 1.66 µM (active); in the assay on MCC-13 it was 2.96 µM (active); with MCC-26 it was 4.69 µM (active).
